Measured values taken from the supplement of paper PMC10849652.
About 7,900 targets were measured; listed, in parts, are those with a hit and a random draw of the rest. About 0.6% of all pairs of compound and target were hits.

Experiments:
Experiment in all cases: log2 fold change, soluble protein after heating vs DMSO (PISA); higher = thermal stabilisation; K562 cells, 10 uM, 30 min; active = over 0.2 and 3.5 SD of the protein, either way, in both replicates (recomputed)
[1] = compound: CC1=C(C=C(C=C1)NC(=O)C2=CC(=CC=C2)C(C)(C)C#N)NC3=CC4=C(C=C3)N=CN(C4=O)C
In short: (§1)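 Aliquots of K562 cells (2×10^6 cells/mL) treated with 10 μM compound for 30 min were heated for 3 min over 48°C-58°C. After pooling and extraction in PBS with 0.5% NP-40 at 4°C, soluble protein from a 21,000xg, 90 min spin was quantified by TMTpro 16plex LC-MS/MS with channel sums equalised. Thermal stability is expressed against control samples, from duplicates, as a log2 fold change.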

[2] = compound: CC1=C(C=C(C=C1)NC(=O)C2=CC(=CC=C2)N(C)C)NC(=O)C3=CC=C(C=C3)O
In short: as §1

[3] = compound: CC1=CC=C(C=C1)SC2=C3C=C(SC3=CN=C2)C(=O)N
In short: as §1

[4] = compound: CC1=NC(=CC=C1)C2=C(N=C(N2)C(C)(C)C)C3=CC4=NC=CN=C4C=C3
In short: as §1

Nexturastat A = compound: CCCCN(Cc1ccc(C(=O)NO)cc1)C(=O)Nc1ccccc1 [Nexturastat A]
In short: as §1

vemurafenib = compound: CCCS(=O)(=O)Nc1ccc(F)c(C(=O)c2c[nH]c3ncc(-c4ccc(Cl)cc4)cc23)c1F [vemurafenib]
In short: as §1

[5] = compound: CCCS(=O)(=O)Nc1ccc(F)c(C(=O)c2c[nH]c3ncc(Cl)cc23)c1F
In short: as §1

[6] = compound: CCCc1cc(C)[nH]c(=O)c1CNC(=O)c1cc(-c2ccnc(N3CCN(C)CC3)c2)cc2c1cnn2C(C)C
In short: as §1

givinostat = compound: CCN(CC)Cc1ccc2cc(COC(=O)Nc3ccc(C(=O)NO)cc3)ccc2c1 [givinostat]
In short: as §1

barasertib = compound: CCN(CCCOc1ccc2c(Nc3cc(CC(=O)Nc4cccc(F)c4)[nH]n3)ncnc2c1)CCOP(=O)(O)O [barasertib]
In short: as §1

Measured: log2 fold change

SEPTIN5 (UniProt Q99719)
inactive: [1] 0.026 | [2] 0 | [3] 0.007 | [4] 0.003 | Nexturastat A -0.06 | vemurafenib -0.015 | [5] -0.015 | [6] 0.104 | givinostat -0.006 | barasertib -0.013

REL (UniProt Q04864)
inactive: [1] 0.001 | [2] -0.044 | [3] 0.033 | [4] -0.004 | Nexturastat A -0.053 | vemurafenib 0.044 | [5] 0.077 | [6] -0.022 | givinostat 0.101 | barasertib 0.079

RPP25L (UniProt Q8N5L8)
UniProt Q8N5L8, sequence (Q8N5L8 whole entry, looked up): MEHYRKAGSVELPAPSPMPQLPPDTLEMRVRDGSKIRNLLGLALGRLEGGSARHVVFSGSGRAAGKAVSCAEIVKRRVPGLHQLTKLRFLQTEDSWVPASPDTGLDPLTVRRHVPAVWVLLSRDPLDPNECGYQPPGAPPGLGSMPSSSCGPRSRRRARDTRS
inactive: [1] -0.028 | [2] -0.015 | [3] 0.036 | [4] 0.02 | Nexturastat A -0.01 | vemurafenib -0.034 | [5] -0.035 | [6] -0.048 | givinostat -0.073 | barasertib -0.025

SENP6 (UniProt Q9GZR1)
inactive: [1] -0.048 | [2] -0.006 | [3] 0.037 | [4] -0.007 | Nexturastat A 0.247 | vemurafenib -0.028 | [5] -0.01 | [6] 0.077 | givinostat 0.057 | barasertib -0.026

RECQL (UniProt P46063)
UniProt P46063, sequence (P46063 whole entry, looked up): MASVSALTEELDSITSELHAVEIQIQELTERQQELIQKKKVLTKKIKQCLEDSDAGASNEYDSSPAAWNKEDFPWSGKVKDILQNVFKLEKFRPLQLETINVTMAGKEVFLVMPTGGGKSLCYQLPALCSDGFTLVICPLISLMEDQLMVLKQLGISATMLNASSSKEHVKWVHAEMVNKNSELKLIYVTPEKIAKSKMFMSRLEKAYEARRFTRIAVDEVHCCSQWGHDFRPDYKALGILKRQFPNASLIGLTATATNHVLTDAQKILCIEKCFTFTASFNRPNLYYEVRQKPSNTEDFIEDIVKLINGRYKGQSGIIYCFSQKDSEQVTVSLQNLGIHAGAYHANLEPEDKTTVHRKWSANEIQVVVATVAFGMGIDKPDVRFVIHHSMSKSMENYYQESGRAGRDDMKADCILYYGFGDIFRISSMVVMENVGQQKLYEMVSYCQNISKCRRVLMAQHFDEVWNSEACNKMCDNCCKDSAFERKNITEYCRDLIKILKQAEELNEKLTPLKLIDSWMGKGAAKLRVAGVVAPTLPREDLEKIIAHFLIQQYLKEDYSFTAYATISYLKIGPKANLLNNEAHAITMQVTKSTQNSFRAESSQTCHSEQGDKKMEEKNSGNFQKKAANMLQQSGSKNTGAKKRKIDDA
inactive: [1] 0.028 | [2] -0.012 | [3] 0.011 | [4] 0.039 | Nexturastat A -0.002 | vemurafenib -0.009 | [5] 0.063 | [6] -0.007 | givinostat 0.038 | barasertib -0.002

SEC16A isoform 5 (UniProt O15027)
UniProt O15027, sequence (O15027 whole entry, looked up): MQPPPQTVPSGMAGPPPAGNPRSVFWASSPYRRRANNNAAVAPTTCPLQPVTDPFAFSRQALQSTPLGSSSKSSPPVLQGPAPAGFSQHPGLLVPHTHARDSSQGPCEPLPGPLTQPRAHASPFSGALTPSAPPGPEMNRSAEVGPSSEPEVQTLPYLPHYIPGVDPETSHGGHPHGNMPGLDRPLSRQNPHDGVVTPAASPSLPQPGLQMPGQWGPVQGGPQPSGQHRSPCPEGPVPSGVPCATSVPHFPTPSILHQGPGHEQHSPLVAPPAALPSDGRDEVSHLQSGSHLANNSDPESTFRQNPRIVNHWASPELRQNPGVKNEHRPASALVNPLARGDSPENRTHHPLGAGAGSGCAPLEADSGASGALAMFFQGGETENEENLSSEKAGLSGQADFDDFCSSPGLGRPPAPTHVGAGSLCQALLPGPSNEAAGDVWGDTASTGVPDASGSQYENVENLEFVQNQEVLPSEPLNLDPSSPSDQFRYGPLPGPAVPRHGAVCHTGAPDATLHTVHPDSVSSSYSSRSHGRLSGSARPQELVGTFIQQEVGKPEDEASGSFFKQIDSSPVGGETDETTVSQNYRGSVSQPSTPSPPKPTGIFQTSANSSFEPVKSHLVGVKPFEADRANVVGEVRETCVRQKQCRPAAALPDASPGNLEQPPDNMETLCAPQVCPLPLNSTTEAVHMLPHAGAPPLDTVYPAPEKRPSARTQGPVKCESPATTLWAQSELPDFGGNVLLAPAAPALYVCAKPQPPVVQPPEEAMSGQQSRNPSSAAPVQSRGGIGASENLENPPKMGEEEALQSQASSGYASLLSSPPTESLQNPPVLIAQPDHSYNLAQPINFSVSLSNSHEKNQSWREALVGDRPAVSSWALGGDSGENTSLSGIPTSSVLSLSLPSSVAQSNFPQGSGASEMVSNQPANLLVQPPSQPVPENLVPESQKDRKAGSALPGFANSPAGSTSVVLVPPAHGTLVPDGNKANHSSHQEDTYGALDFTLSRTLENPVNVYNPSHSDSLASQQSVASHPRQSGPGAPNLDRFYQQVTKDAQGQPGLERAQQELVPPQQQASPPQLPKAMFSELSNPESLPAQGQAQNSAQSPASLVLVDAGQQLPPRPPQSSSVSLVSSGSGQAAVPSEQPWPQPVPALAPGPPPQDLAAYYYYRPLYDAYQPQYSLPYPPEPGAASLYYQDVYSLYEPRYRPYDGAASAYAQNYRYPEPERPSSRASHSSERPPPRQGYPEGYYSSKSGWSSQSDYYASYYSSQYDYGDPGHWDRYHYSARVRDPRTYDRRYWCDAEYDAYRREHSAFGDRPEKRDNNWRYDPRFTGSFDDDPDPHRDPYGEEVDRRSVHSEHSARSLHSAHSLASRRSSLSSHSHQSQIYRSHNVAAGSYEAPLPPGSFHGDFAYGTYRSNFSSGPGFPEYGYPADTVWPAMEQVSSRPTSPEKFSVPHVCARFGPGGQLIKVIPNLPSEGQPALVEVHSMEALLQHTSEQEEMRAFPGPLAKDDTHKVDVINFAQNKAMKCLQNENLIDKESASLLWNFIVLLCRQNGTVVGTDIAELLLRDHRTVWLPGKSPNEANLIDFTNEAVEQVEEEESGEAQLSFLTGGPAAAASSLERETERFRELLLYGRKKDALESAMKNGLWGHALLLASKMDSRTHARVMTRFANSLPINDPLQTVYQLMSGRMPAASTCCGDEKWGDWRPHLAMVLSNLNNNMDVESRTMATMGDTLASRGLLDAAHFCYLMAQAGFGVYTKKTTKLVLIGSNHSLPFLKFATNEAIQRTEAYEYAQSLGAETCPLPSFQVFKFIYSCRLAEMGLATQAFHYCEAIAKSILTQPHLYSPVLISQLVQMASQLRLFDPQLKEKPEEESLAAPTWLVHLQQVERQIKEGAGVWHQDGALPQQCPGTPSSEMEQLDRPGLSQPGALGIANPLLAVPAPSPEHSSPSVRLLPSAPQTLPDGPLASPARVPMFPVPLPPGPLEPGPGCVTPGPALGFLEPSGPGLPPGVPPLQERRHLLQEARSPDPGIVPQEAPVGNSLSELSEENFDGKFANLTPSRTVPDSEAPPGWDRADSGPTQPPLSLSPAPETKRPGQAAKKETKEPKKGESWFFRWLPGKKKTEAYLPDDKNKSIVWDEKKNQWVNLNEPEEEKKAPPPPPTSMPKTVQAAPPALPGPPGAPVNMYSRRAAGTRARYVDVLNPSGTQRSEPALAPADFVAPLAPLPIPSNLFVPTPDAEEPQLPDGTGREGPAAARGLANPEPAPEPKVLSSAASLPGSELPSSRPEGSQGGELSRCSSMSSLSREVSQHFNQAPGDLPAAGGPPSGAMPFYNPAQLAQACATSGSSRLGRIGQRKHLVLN
inactive: [1] -0.079 | [2] -0.042 | [3] 0.036 | [4] -0.001 | Nexturastat A 0.044 | vemurafenib 0.035 | [5] -0.031 | [6] 0.061 | givinostat 0.09 | barasertib 0.043

RPS13 (UniProt P62277)
inactive: [1] 0.006 | [2] 0.022 | [3] -0.044 | [4] -0.057 | Nexturastat A 0.119 | vemurafenib -0.144 | [5] -0.09 | [6] 0.091 | givinostat 0.045 | barasertib -0.101

RRS1 (UniProt Q15050)
inactive: [1] 0.024 | [2] 0.021 | [3] -0.043 | [4] -0.163 | Nexturastat A 0.31 | vemurafenib -0.174 | [5] -0.03 | [6] 0.104 | givinostat 0.093 | barasertib -0.101

RPS3A (UniProt P61247)
inactive: [1] 0.011 | [2] 0.009 | [3] -0.081 | [4] -0.036 | Nexturastat A 0.069 | vemurafenib -0.104 | [5] -0.095 | [6] 0.071 | givinostat -0.033 | barasertib -0.109

SLBP (UniProt Q14493)
UniProt Q14493, sequence (Q14493 whole entry, looked up): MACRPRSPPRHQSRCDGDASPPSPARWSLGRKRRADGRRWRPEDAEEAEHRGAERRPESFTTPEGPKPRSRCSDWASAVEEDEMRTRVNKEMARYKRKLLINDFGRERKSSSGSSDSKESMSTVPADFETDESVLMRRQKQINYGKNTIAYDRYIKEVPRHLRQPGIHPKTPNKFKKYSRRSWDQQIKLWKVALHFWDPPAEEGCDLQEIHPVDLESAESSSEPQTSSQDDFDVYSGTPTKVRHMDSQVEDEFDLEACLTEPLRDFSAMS
inactive: [1] -0.012 | [2] -0.08 | [3] 0.019 | [4] 0.099 | Nexturastat A -0.218 | vemurafenib 0.028 | [5] 0.057 | [6] 0.024 | givinostat 0.055 | barasertib 0.06

RPS5 (UniProt P46782)
inactive: [1] 0.012 | [2] 0 | [3] 0.001 | [4] -0.038 | Nexturastat A 0.126 | vemurafenib -0.034 | [5] -0.066 | [6] 0.038 | givinostat -0.014 | barasertib -0.1

RPS25 (UniProt P62851)
inactive: [1] 0.009 | [2] 0 | [3] -0.03 | [4] 0 | Nexturastat A 0.11 | vemurafenib -0.08 | [5] -0.102 | [6] 0.06 | givinostat 0.042 | barasertib -0.075

RAC1 (UniProt P63000)
inactive: [1] 0.14 | [2] -0.002 | [3] -0.055 | [4] 0.241 | Nexturastat A -0.021 | vemurafenib -0.046 | [5] -0.008 | [6] 0.032 | givinostat -0.059 | barasertib -0.026

RNASEH2A (UniProt O75792)
inactive: [1] -0.023 | [2] -0.018 | [3] 0.022 | [4] 0.046 | Nexturastat A 0.142 | vemurafenib -0.102 | [5] -0.024 | [6] -0.063 | givinostat 0.046 | barasertib 0.039

RANBP2 (UniProt P49792)
inactive: [1] 0.089 | [2] -0.07 | [3] -0.041 | [4] 0.04 | Nexturastat A 0.221 | vemurafenib -0.086 | [5] 0.03 | [6] -0.072 | givinostat 0.046 | barasertib 0.036

RNASET2 (UniProt O00584)
UniProt O00584, sequence (O00584 whole entry, looked up): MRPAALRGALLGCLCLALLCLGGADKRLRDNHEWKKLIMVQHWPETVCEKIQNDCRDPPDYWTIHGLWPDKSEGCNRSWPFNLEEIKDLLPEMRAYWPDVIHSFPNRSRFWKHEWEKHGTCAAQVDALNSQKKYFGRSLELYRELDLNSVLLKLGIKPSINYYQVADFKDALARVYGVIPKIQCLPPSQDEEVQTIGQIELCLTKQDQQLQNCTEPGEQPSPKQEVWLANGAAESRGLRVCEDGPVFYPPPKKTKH
inactive: [1] 0.007 | [2] 0.026 | [3] 0.033 | [4] 0.027 | Nexturastat A -0.079 | vemurafenib -0.019 | [5] 0.004 | [6] 0.001 | givinostat -0.006 | barasertib -0.013

SASH1 (UniProt O94885)
inactive: [1] 0.046 | [2] -0.013 | [3] 0.024 | [4] 0.01 | Nexturastat A 0.038 | vemurafenib -0.043 | [5] 0.097 | [6] -0.031 | givinostat -0.063 | barasertib 0.071

RNPS1 (UniProt Q15287)
inactive: [1] -0.043 | [2] 0.015 | [3] 0.017 | [4] 0.031 | Nexturastat A 0.245 | vemurafenib -0.001 | [5] -0.033 | [6] -0.024 | givinostat 0.071 | barasertib 0.015

RSRC1 (UniProt Q96IZ7)
inactive: [1] 0.041 | [2] 0.013 | [3] 0.006 | [4] 0.056 | Nexturastat A 0.02 | vemurafenib -0.046 | [5] 0.004 | [6] -0.026 | givinostat 0.019 | barasertib -0.031

RBM27 (UniProt Q9P2N5)
UniProt Q9P2N5, sequence (Q9P2N5 whole entry, looked up): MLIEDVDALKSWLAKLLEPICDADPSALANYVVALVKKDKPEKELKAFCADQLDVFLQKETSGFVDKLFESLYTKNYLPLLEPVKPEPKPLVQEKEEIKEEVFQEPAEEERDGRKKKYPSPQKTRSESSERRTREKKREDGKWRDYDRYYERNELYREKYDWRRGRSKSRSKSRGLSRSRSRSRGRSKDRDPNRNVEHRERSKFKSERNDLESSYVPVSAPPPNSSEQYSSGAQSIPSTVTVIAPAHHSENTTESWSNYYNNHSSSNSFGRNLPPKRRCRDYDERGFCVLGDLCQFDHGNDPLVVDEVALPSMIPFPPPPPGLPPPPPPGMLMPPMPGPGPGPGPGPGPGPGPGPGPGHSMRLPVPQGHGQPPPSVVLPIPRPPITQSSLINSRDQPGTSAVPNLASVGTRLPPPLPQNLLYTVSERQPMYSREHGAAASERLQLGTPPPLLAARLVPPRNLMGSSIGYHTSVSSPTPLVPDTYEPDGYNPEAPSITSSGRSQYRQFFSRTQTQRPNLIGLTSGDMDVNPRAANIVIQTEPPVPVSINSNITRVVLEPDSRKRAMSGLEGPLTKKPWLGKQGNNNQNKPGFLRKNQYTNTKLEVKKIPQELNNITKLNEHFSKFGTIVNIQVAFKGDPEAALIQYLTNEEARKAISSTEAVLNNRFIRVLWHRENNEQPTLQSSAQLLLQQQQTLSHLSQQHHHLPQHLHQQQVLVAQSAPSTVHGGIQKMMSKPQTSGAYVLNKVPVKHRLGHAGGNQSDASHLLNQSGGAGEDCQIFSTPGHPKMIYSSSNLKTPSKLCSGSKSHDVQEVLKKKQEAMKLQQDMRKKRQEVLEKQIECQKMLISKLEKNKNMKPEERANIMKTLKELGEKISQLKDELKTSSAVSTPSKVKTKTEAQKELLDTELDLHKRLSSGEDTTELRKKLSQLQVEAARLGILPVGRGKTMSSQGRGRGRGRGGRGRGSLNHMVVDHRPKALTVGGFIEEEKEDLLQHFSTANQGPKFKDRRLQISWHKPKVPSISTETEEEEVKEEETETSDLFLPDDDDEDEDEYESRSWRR
inactive: [1] 0.031 | [2] -0.008 | [3] 0.01 | [4] -0.018 | Nexturastat A 0.025 | vemurafenib -0.008 | [5] 0.09 | [6] 0.041 | givinostat 0.013 | barasertib 0.009

RPTOR (UniProt Q8N122)
inactive: [1] 0.009 | [2] 0.019 | [3] 0.027 | [4] 0.025 | Nexturastat A -0.018 | vemurafenib 0.017 | [5] 0.09 | [6] 0.012 | givinostat -0.007 | barasertib -0.007

SCO2 (UniProt O43819)
UniProt O43819, sequence (O43819 whole entry, looked up): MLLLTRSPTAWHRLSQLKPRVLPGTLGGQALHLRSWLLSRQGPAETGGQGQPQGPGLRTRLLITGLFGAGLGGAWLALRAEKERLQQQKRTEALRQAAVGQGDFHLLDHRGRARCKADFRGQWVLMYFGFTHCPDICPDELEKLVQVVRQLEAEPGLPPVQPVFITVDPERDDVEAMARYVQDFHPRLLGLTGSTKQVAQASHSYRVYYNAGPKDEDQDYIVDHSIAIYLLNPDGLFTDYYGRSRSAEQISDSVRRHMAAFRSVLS
active: [1] -0.487
inactive: [2] -0.079 | [3] 0.029 | [4] -0.003 | Nexturastat A 0.269 | vemurafenib 0.05 | [5] 0.029 | [6] 0.059 | givinostat 0.03 | barasertib 0.153

SDHC (UniProt Q99643)
inactive: [1] 0.01 | [2] 0.023 | [3] -0.041 | [4] 0.023 | Nexturastat A -0.217 | vemurafenib 0.128 | [5] 0.038 | [6] -0.122 | givinostat -0.108 | barasertib -0.04

RPS20 isoform 2 (UniProt P60866)
inactive: [1] 0.056 | [2] 0.021 | [3] -0.049 | [4] -0.077 | Nexturastat A 0.112 | vemurafenib -0.117 | [5] -0.068 | [6] 0.008 | givinostat -0.032 | barasertib -0.063

RPS21 (UniProt P63220)
inactive: [1] -0.007 | [2] 0.01 | [3] -0.042 | [4] -0.007 | Nexturastat A -0.033 | vemurafenib -0.077 | [5] -0.072 | [6] -0.038 | givinostat -0.015 | barasertib -0.016

RPS3 (UniProt P23396)
inactive: [1] 0.011 | [2] 0.003 | [3] -0.077 | [4] -0.042 | Nexturastat A 0.069 | vemurafenib -0.086 | [5] -0.102 | [6] 0.041 | givinostat 0.007 | barasertib -0.088

RPL38 (UniProt P63173)
inactive: [1] 0.032 | [2] 0.017 | [3] -0.038 | [4] -0.045 | Nexturastat A 0.075 | vemurafenib -0.003 | [5] 0.006 | [6] 0.069 | givinostat -0.054 | barasertib -0.025

RDH10 (UniProt Q8IZV5)
inactive: [1] 0.004 | [2] -0.034 | [3] 0.047 | [4] -0.055 | Nexturastat A -0.107 | vemurafenib -0.016 | [5] -0.058 | [6] -0.043 | givinostat -0.091 | barasertib 0.011

RCN3 (UniProt Q96D15)
inactive: [1] -0.055 | [2] 0.029 | [3] -0.028 | [4] -0.073 | Nexturastat A 0.077 | vemurafenib -0.003 | [5] -0.053 | [6] -0.145 | givinostat -0.023 | barasertib -0.011

SCPEP1 (UniProt Q9HB40)
inactive: [1] -0.003 | [2] 0.016 | [3] 0.05 | [4] 0.022 | Nexturastat A -0.035 | vemurafenib 0.002 | [5] 0.013 | [6] -0.028 | givinostat -0.031 | barasertib 0.012
